{"source": "PubChem BioAssay (NCATS)", "note": "Unmarked numbers belong to inactive results. Activity calls are given as the source filed them. The call rests on the fitted dose curve; in most records, active means well fitted activation curve with a large enough effect; inconclusive means small, poorly fitted or top-dose-only effect; inactive means flat fitted curve, though single readings scatter."}
{"assay": "Confirmation and Secondary Assay for Modulators of Hemoglobin Beta Chain Splicing at IVS2 654 locus (AID 910);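 further: HeLa cells stably carrying EGFP split by mutant beta-globin IVS2-654 intron; % of control where 0% means no effect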", "settings": "HeLa EGFP-654 splicing reporter, GFP fluorescence, 48 h; series mostly up to 46.1 µM; activation (splicing correction): at the top concentration", "source_text": "NIH Chemical Genomics Center [NCGC] NIH Molecular Libraries Screening Centers Network [MLSCN] MLSCN Grant: 1 X01 MH080684-01 PI Name: Dr. Ryszard Kole NCGC Assay Overview: Modulation of Alternative Splicing as Therapy Abnormal splicing is associated with a number of diseases, including cancer and genetic diseases such as cystic fibrosis, muscular dystrophy and beta-thalassemia. Alteration of disease associated splicing patterns provides a promising target for treatment. […] Mutations in the second intron of the b-globin gene at positions 654 or 705 are clinically relevant and cause mis-splicing which results in an out of frame gene product. […] EGFP-654 HeLa Cells as screen system. HeLa cell lines were stably transfected with a construct in which the EGFP (enhanced green fluorescent protein) cDNA was interrupted by the second intron of the beta-globin gene (IVS2-654). The ISV2 intron contains mutations which cause mis-splicing of EGFP and premature termination of EGFP which results in a nonfluorescent protein product. […] Expression of the transgene was driven by the CMV promoter. We concluded that a low molecular weight compound, which restored correct splicing of intron 2 would also generate functional EGFP protein, resulting in a fluorescent signal. Thus, the HeLa cells that express the EGFP-654 construct can be used for high throughput screening of a chemical library.\nNCGC Assay Protocol Summary: Confirmatory Screening. Freshly thawed HeLa EGFP-654 cells were seeded in 5 ul of optimem media (Invitrogen) containing 2 % fetal calf serum (Hyclone) and 1x penicillin/streptomycin (Invitrogen) at a concentration of 500 cells per well in 1536-well plates. Cells were incubated overnight at 37C in 5% CO2. The next day, cells were treated with DMSO, 500 nM antisense ISV2 654 PNA control oligo, or library compound and allowed to grow at 37C in 5% CO2 for 2 days. The PNA oligo blocked the mutation site in the intron and allowed proper (wild type) splicing to occur, resulting in full length EGFP expression and also allowed for optimization of the assay parameters. Plates were read in the Acumen Explorer (TTP Labtech) using 488 nm laser excitation and 500-520 nm emission PMT filter in a 1 x 8 uM capture mode. Fluorescnet objects ranging in size from 5 to 250 uM were measured and the total peak GFP intensity for each well was used for data analysis. Keywords: Thalassemia, beta-thalassemia, beta-globin, EGFP, ISV2 654, ISV2 705, SSO, PNA, antisense, splicing, MLSMR, MLSCN, NIH Roadmap, qHTS, NCGC"}
{"molecule": "CCCCCCCCCCCC(CC1OC(=O)C1CCCCCC)OC(=O)C(CC(C)C)NC=O", "note": "(stereo unspecified)", "activation (splicing correction)": "-7.87%"}
{"molecule": "C[C@@]12C(=O)OC(=O)[C@@]1(C)C1CCC2O1", "activation (splicing correction)": "-1.36% [at 38.3 µM]"}
{"molecule": "Oc1cc2c(cc1O)C1c3ccc(O)c(O)c3OCC1(O)C2", "note": "(stereo unspecified)", "activation (splicing correction)": "0.0779%"}
{"molecule": "Cc1ccc(O)c(C(CCN(C(C)C)C(C)C)c2ccccc2)c1", "note": "(stereo unspecified)", "activation (splicing correction)": "2.45% [at 38.3 µM]"}
{"molecule": "COc1ccc(C(C)=O)c(O)c1", "activation (splicing correction)": "-2.28%"}
{"molecule": "CCC(C(=O)O)C1CCC(C)C(C(C)C(O)C(C)C(=O)C(CC)C2OC3(C=CC(O)[C@@]4(CC[C@](C)(C5CC[C@@](O)(CC)C(C)O5)O4)O3)C(C)CC2C)O1", "note": "(stereo partly specified)", "activation (splicing correction)": "0.0212%"}
{"molecule": "OCC(O)C(O)C(O)CO", "note": "(stereo unspecified)", "outcome": "inactive"}
{"molecule": "c1coc(CNc2ncnc3nc[nH]c23)c1", "activation (splicing correction)": "11.8%"}
{"molecule": "CC(Cc1ccc(O)c(O)c1)(NN)C(=O)O", "note": "(stereo unspecified)", "activation (splicing correction)": "2.15% [at 38.3 µM]"}
{"molecule": "Cc1cc(O)c2c(c1)C(=O)c1cccc(O)c1C2=O", "activation (splicing correction)": "1.74% [at 38.3 µM]"}
{"molecule": "O=c1c(O)c(-c2ccc(O)c(O)c2)oc2cc(O)ccc12", "activation (splicing correction)": "8.14% [at 38.3 µM]"}
